# Inconclusive results are not listed. A call without a number means that no potency is given here. Active and inactive are the calls of the source. Unless noted, calls come from the whole dose curve; as a rule, active = well fitted curve in the direction sought with a large enough effect; inconclusive = small, poorly fitted or top-dose-only effect, or another doubt; inactive = no such curve, though single readings can be large; an effect the other way counts as inactive or inconclusive.
# Assays:
# [1] = qHTS for differential inhibitors of proliferation of Plasmodium falciparum line Dd2 (AID 1882); conditions: Potency: Plasmodium falciparum Dd2 proliferation inhibition; note: nearly all actives have a fitted effect of over 65% in size; note: potency is the fitted concentration of half-maximal effect
# In short: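 SYBR Green I DNA fluorescence read-out, ex 485/em 535 nm. Signals were normalized to 0.29 uM artemisinin and DMSO wells, then corrected using vehicle-only plates flanking each stack. Parasite growth ran 72 h in erythrocytes before lysis.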
# [2] = qHTS for differential inhibitors of proliferation of Plasmodium falciparum line HB3 (AID 1886); conditions: Potency: Plasmodium falciparum HB3 proliferation inhibition;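 note: parasites grown with compound for 72 h before SYBR Green readout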; note: potency is the fitted concentration of half-maximal effect
# [3] = biological target: Ferritin light chain (Equus caballus) (UniProt P02791); assay: qHTS Validation Assay for Identification of Novel General Anesthetics (AID 2323); note: series mostly up to about 77 µM
# In short: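 Normalized fluorescence response, scaled between free 1-AMA and 1-AMA/apoferritin complex, fitted to a four-parameter Hill equation for concentration-effect values. Binding mix: 10 uM horse-spleen apoferritin, 50% saturated 1-AMA in PBS; read 380/535 nm after 10 min.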
# [4] = biological target: ATP-dependent DNA helicase Q1 (Homo sapiens) (UniProt P46063); assay: qHTS Validation Assay for Inhibitors of RecQ-Like Dna Helicase 1 (RECQ1) (AID 2353)
# In short: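 50 nM RECQ1T1 preincubated 15 min with compound in Tris pH 8.0 buffer with MgCl2, DTT, Tween-20 and 2.5 ug/ml poly(dI-dC); started with 200 nM TAMRA/BHQ-2 forked duplex and 2 mM ATP. Unwinding read as fluorescence (525/598 nm), two reads 2 h apart.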
# [5] = biological target: RecQ-like DNA helicase BLM (Homo sapiens) (UniProt P54132); assay: qHTS Validation Assay for Inhibitors of Bloom's syndrome helicase (BLM) (AID 2364)
# In short: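 Forked 20-bp duplex substrate (200 nM, TAMRA/BHQ-2) plus 2 mM ATP added after 15 min compound preincubation with 50 nM enzyme, pH 8.0, poly(dI-dC) 2.5 ug/ml. Strand separation followed by fluorescence (525/598 nm) over 2 h, normalized to enzyme-free and DMSO controls.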
# [6] = Cytometric Cell-Based qHTS for Inhibitors of the mTORC1 Signaling Pathway in MEF (Tsc2-/-, p53-/-) Cells (AID 2660);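 note: Tsc2 and p53 null MEFs carrying empty vector with compound for 24 h; percent of cells above a phospho-rpS6 to PI ratio cutoff in each well; series mostly up to about 38 µM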
# In short: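 Cells are plated, treated with compound for 24 hrs at 37 degree Celsius, then fixed, blocked and immunostained for phospho-rpS6 Ser235/236. Propidium iodide counterstain follows. Per-well % positive cells is derived from the PI-normalized phospho-S6 signal.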
# [7] = High Content Imaging Cell-Based qHTS for Inhibitors of the mTORC1 Signaling Pathway in MEF (Tsc2-/-, p53-/-) Cells (AID 2666);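 note: percent of cells scored positive for phospho-rpS6 Ser235/236 immunostaining by imaging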
# In short: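 Cells were plated, dosed with compound after 24 hrs, and incubated another 24 hrs at 37 degree Celsius. Fixed cells were immunostained for phospho-rpS6 Ser235/236 and counterstained, and the normalized signal was scored as % active cells against rapamycin and DMSO controls.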
# [8] = qHTS for differential inhibitors of proliferation of Plasmodium falciparum line W2 (AID 1883); conditions: Potency: Plasmodium falciparum W2 proliferation inhibition;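 note: parasites grown with compound for 72 h before lysis and staining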; note: potency is the fitted concentration of half-maximal effect
# [9] = qHTS Assay for Identification of Small Molecule Inducers of Hypoxia Response (AID 2120; active = well fitted curve in the direction sought with a large enough effect in the signal ratio, with a control signal flat, not every such curve was filed as active; the % refers to the signal ratio)
# In short: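 HRE-beta-lactamase reporter in CellSensor HRE-bla ME-180 cells, 2500 cells/well in Opti-MEM with 0.5% dialyzed FBS; compounds tested as titration series, 17 h at 37 degrees C. CCF4 substrate 2.5 h at room temperature; AC50 from 460/530 nm ratio.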
# [10] = qHTS Assay for Modulators of Human Peripheral Myelin Protein 22 (PMP22) Expression/Activity (AID 1967; active = well fitted curve in the direction sought with a large enough effect in the signal ratio; the % refers to the signal ratio)
# In short: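 Engineered MSC80 cells, Pmp22-promoter green and EF-alpha red luciferase reporters; 24h compound treatment at 37 °C. Concentration-response fits on green, red and ratio signals, each overlap-corrected, with %Activity normalized to untreated wells.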
# Ferritin light chain (Equus caballus), sequence (P02791 2-175 limits assumed): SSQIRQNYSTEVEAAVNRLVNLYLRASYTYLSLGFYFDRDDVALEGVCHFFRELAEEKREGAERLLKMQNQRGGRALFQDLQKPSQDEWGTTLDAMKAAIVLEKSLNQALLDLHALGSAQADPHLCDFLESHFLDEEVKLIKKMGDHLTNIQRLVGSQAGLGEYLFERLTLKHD
# ATP-dependent DNA helicase Q1 (Homo sapiens), sequence (P46063 whole entry, looked up): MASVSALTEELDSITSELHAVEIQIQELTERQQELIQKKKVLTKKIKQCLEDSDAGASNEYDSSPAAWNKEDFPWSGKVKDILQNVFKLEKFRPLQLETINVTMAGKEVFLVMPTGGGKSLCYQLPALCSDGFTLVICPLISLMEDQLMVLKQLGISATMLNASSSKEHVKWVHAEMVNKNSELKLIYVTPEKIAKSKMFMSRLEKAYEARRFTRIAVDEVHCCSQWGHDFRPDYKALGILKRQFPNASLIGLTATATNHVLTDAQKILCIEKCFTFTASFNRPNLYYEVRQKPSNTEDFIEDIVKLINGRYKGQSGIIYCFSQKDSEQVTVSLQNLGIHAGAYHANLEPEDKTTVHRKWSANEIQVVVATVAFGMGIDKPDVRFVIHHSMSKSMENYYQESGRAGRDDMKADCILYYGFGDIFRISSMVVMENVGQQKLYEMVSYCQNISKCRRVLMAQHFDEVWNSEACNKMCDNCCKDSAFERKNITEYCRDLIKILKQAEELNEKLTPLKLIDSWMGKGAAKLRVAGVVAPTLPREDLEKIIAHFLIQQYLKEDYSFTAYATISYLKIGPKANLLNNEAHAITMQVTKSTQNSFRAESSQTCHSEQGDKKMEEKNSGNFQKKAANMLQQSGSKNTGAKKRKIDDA
# RecQ-like DNA helicase BLM (Homo sapiens), sequence (P54132 whole entry, looked up): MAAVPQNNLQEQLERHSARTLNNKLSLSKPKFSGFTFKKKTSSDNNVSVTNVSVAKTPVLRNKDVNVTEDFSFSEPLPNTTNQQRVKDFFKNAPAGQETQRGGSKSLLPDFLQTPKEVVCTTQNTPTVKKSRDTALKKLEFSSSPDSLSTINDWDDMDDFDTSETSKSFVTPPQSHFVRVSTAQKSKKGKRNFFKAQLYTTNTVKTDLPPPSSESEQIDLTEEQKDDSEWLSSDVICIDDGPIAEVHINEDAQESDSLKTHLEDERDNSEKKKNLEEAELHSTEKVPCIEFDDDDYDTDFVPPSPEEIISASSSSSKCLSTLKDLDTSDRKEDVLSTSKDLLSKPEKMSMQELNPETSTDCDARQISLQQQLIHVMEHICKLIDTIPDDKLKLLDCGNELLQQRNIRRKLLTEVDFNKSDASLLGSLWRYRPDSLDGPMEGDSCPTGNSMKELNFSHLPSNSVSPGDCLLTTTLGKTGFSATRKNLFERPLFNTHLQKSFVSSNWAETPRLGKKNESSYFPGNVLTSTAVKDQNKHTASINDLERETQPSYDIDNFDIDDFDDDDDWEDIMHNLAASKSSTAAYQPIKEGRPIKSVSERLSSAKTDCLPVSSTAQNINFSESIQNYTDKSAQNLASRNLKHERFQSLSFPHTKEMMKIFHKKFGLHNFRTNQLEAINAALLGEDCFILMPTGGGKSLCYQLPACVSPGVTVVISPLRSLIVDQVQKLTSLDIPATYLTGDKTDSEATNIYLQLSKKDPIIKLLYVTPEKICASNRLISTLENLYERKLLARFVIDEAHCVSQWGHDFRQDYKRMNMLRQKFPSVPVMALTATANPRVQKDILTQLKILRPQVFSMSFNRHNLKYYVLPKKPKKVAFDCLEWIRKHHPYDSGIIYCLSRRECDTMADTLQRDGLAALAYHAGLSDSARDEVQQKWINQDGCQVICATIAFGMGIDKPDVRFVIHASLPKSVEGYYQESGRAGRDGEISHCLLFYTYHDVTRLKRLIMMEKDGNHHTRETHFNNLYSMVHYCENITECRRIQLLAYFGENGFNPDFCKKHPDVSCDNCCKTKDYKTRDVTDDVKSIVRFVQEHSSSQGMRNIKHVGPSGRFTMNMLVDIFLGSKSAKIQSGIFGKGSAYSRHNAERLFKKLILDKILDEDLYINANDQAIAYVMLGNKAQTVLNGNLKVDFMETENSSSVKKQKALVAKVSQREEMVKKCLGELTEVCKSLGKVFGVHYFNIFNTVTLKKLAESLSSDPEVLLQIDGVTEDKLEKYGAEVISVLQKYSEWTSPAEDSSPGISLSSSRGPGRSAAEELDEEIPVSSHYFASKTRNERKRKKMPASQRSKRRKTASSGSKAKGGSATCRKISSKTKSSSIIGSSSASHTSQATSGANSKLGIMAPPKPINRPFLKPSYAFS
SMILES,Potency [1],Potency [2],outcome [3],Potency [4],Potency [5],outcome [6],Potency [7],Potency [8],outcome [9],outcome [10]
CC(C)COCC(CN(Cc1ccccc1)c1ccccc1)N1CCCC1 (stereo not drawn),inactive,inactive,inactive,inactive,inactive,inactive,inactive,–,–,–
CCn1cc(C(=O)O)c(=O)c2cc3c(cc21)OCO3,inactive,–,–,inactive,inactive,inactive,inactive,–,–,–
CC(=O)Oc1cc(C(C)C)c(OCCN(C)C)cc1C,–,inactive,inactive,inactive,–,inactive,inactive,7.94 µM (active),–,–
CC(C)[N+](C)(CCOC(=O)C1c2ccccc2Oc2ccccc21)C(C)C,–,7.08 µM (active),inactive,inactive,inactive,inactive,inactive,8.91 µM (active),–,–
C[C@]12CCC(=O)C=C1CC[C@@H]1[C@@H]2C(=O)C[C@@]2(C)[C@H]1CC[C@]2(O)C(=O)CO,inactive,inactive,inactive,inactive,inactive,inactive,inactive,–,–,–
CCOC(=O)c1cnc2c(cnn2CC)c1NN=C(C)C,inactive,–,inactive,inactive,–,inactive,inactive,–,–,–
CCCN(CCC)CCc1cccc2c1CC(=O)N2,inactive,inactive,inactive,inactive,–,inactive,inactive,–,–,–
C[C@]12CCC(=O)C=C1CC[C@@H]1[C@@H]2CC[C@@]2(C)[C@H]1CC[C@]2(O)C(=O)CO,inactive,–,inactive,inactive,–,inactive,inactive,–,–,–
CCCCNc1c(C(=O)OCC)c(C)nc2c1cnn2CC,–,12.6 µM (active),inactive,inactive,–,inactive,inactive,11.2 µM (active),–,–
CN=C(NC#N)NCCSCc1nc[nH]c1C,inactive,inactive,inactive,inactive,inactive,inactive,inactive,–,inactive,–
CCc1cccc(N(C)C(N)=Nc2cccc3ccccc23)c1,–,11.2 µM (active),–,inactive,inactive,inactive,inactive,0.631 µM (active),–,–
Cc1nnc(SCC2=C(C(=O)O)N3C(=O)[C@@H](NC(=O)Cn4cnnn4)[C@H]3SC2)s1,inactive,inactive,inactive,inactive,–,inactive,inactive,–,–,–
O=C(CCNNC(=O)c1ccncc1)NCc1ccccc1,inactive,–,inactive,inactive,inactive,inactive,inactive,–,–,inactive
O=C(O)CP(=O)(O)O,inactive,inactive,inactive,inactive,–,inactive,inactive,–,–,inactive
CN(C)CCCN1c2ccccc2Sc2ccccc21,–,10 µM (active),inactive,inactive,inactive,inactive,inactive,0.794 µM (active),–,–
COC(=O)[C@@H](N)Cc1ccc(O)c(O)c1,inactive,–,inactive,inactive,inactive,inactive,inactive,–,–,–

SMILES,Potency [1],Potency [2],outcome [3],Potency [4],Potency [5],outcome [6],Potency [7],Potency [8],outcome [9],outcome [10]
CCN1CCC[C@H]1CNC(=O)c1c(O)c(Cl)cc(Cl)c1OC,inactive,inactive,inactive,inactive,inactive,inactive,inactive,–,–,–
C(=C\c1ccccc1)/CN1CCN(C(c2ccccc2)c2ccccc2)CC1,11.2 µM (active),11.2 µM (active),inactive,inactive,inactive,inactive,inactive,–,–,–
Nc1c2c(nc3ccccc13)CCCC2O (stereo not drawn),inactive,inactive,inactive,inactive,inactive,inactive,inactive,–,–,–
C[C@H](CS)C(=O)N1CCC[C@H]1C(=O)O,–,inactive,inactive,inactive,inactive,inactive,inactive,inactive,–,–
Cc1cc(C)c(/C=C2\C(=O)Nc3ccccc32)[nH]1,inactive,inactive,inactive,–,–,inactive,inactive,–,–,–
CCOC(=O)C1=C(C)NC(C)=C(C(=O)OC)C1c1cccc(Cl)c1Cl (stereo not drawn),–,12.6 µM (active),–,inactive,–,inactive,inactive,8.91 µM (active),–,–
NC(=O)N1c2ccccc2C=Cc2ccccc21,inactive,inactive,inactive,inactive,inactive,inactive,inactive,–,inactive,–
O=C1CC2(CCCC2)CC(=O)N1CCCCN1CCN(c2ncccn2)CC1,inactive,inactive,inactive,inactive,inactive,inactive,inactive,–,–,–
COCCc1ccc(OCC(O)CNC(C)C)cc1 (stereo not drawn),inactive,inactive,inactive,inactive,–,inactive,inactive,–,–,–
CO[C@@]1(NC(=O)CSCC#N)C(=O)N2C(C(=O)O)=C(CSc3nnnn3C)CS[C@@H]21,inactive,inactive,inactive,inactive,–,inactive,inactive,–,–,–
CCC(=O)c1ccc2c(c1)N(CCCN(C)C)c1ccccc1S2,–,11.2 µM (active),inactive,inactive,inactive,inactive,inactive,5.01 µM (active),–,–
COc1ccc(CN(CCN(C)C)c2ccccn2)cc1,–,inactive,inactive,inactive,–,inactive,inactive,5.62 µM (active),–,–
C[C@]12CC[C@@H]3c4ccc(O)cc4C[C@@H](CCCCCCCCCS(=O)CCCC(F)(F)C(F)(F)F)[C@H]3[C@@H]1CC[C@@H]2O (stereo partly drawn),–,–,–,–,–,inactive,inactive,–,–,–
COC(=O)C1=C(C)NC(C)=C(C(=O)OCCN(C)Cc2ccccc2)C1c1cccc([N+](=O)[O-])c1 (stereo not drawn),–,–,–,inactive,–,–,–,–,–,–
CN(C)C/C=C(/c1ccc(Br)cc1)c1cccnc1,–,–,inactive,inactive,inactive,inactive,inactive,7.08 µM (active),–,–
